Experimental data from the supplement of paper PMC6555819.

Assays:
Assay in all cases: PBM binding z-score (relative to random genomic background probes); higher = stronger binding; sequences stand for … in GC…GCGATTGACAGCGTAGAATGAAGG
[1] = system: FXR:RXRa (NR concentration 270 nM, RXRa partner concentration 90 nM)
In short: (§1)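 Scanned fluorescence from custom Agilent 4×180K protein-binding microarrays was regression-normalized. Binding z-scores use random background probes as reference. Ligand-free nuclear receptor dimers were incubated on the arrays for 1 h and detected with antibodies against each partner (one per run).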

[2] = system: LXRa:RXRa (NR concentration 270 nM, RXRa partner concentration 90 nM)
In short: as §1

[3] = system: LXRa homodimer (NR concentration 270 nM)
In short: as §1

[4] = system: LXRb:RXRa (NR concentration 270 nM, RXRa partner concentration 90 nM)
In short: as §1

[5] = system: LXRb homodimer (NR concentration 270 nM)
In short: as §1

[6] = system: PPARa:RXRa (NR concentration 270 nM, RXRa partner concentration 90 nM)
In short: as §1

[7] = system: PPARg:RXRa (NR concentration 180 nM, RXRa partner concentration 90 nM)
In short: as §1

[8] = system: PPARg:RXRa 270nM:90nM, anti-RXR (NR concentration 270 nM, RXRa partner concentration 90 nM)
In short: as §1

[9] = system: PPARg:RXRa 30nM:10nM, anti-RXR (NR concentration 30 nM, RXRa partner concentration 10 nM)
In short: as §1

[10] = system: PPARg:RXRa 90nM:30nM, anti-RXR (NR concentration 90 nM, RXRa partner concentration 30 nM)
In short: as §1

[11] = system: PPARg:RXRa DBDmut IVT, anti-RXR (DBD mutation: RXRa K156A/R161A, NR concentration 270 nM, RXRa partner concentration 90 nM)
In short: as §1

[12] = system: PPARg:RXRa IVT, anti-PPARg (NR concentration 270 nM, RXRa partner concentration 90 nM)
In short: as §1

[13] = system: PPARg DBDmut:RXRa IVT, anti-PPARg (DBD mutation: PPARg1 K132A/R137A, NR concentration 270 nM, RXRa partner concentration 90 nM)
In short: as §1

[14] = system: PPARg DBDmut IVT, anti-PPARg (DBD mutation: PPARg1 K132A/R137A, NR concentration 270 nM)
In short: as §1

[15] = system: PPARg homodimer (NR concentration 180 nM)
In short: as §1

[16] = system: PXR:RXRa (NR concentration 270 nM, RXRa partner concentration 90 nM)
In short: as §1

[17] = system: PXR homodimer (NR concentration 270 nM)
In short: as §1

[18] = system: RARa:RXR (NR concentration 270 nM, RXRa partner concentration 90 nM)
In short: as §1

[19] = system: RARa homodimer (NR concentration 270 nM)
In short: as §1

[20] = system: RARb:RXRa (NR concentration 270 nM, RXRa partner concentration 90 nM)
In short: as §1

ACTATTACTTGACTTAGGGCAACCGATACGACGC was tested, and the PBM binding z-score [1] was 0.391, the PBM binding z-score [2] was 0.445 and the PBM binding z-score [3] was 1.02. It also gave a PBM binding z-score [4] of 0.691, a PBM binding z-score [5] of 1.56 and a PBM binding z-score [6] of 0.231. For the same sequence, the PBM binding z-score [7] was 1.19, the PBM binding z-score [8] was 0.283 and the PBM binding z-score [9] was 0.727. For the same sequence, the PBM binding z-score [10] was 0.716, the PBM binding z-score [11] was 0.692 and the PBM binding z-score [12] was 0.81. It also gave a PBM binding z-score [13] of 1.57, a PBM binding z-score [14] of 1.96 and a PBM binding z-score [15] of 1.24. It also gave a PBM binding z-score [16] of 0.284, a PBM binding z-score [17] of 0.533 and a PBM binding z-score [18] of 0.623. For the same sequence, the PBM binding z-score [19] was 1.42 and the PBM binding z-score [20] was 0.876.

CGAACGAGGGCATGAGTTGATTGCAAATGCCGAT showed a PBM binding z-score [1] of 0.319, a PBM binding z-score [2] of 0.271 and a PBM binding z-score [3] of -0.529. It also gave a PBM binding z-score [4] of -0.0625, a PBM binding z-score [5] of -0.873 and a PBM binding z-score [6] of 1.14. For the same sequence, the PBM binding z-score [7] was 1.26, the PBM binding z-score [8] was 1.58 and the PBM binding z-score [9] was 0.205. The PBM binding z-score [10] was 1.08, the PBM binding z-score [11] was 2.89 and the PBM binding z-score [12] was 1.87. For the same sequence, the PBM binding z-score [13] was -0.365, the PBM binding z-score [14] was -0.273 and the PBM binding z-score [15] was 0.304. The PBM binding z-score [16] was 0.676, the PBM binding z-score [17] was 0.4 and the PBM binding z-score [18] was 0.51. It also gave a PBM binding z-score [19] of -0.117 and a PBM binding z-score [20] of 1.96.

CAAACTACGTCAAGAGGTCAAAGTCCGCTTCCCG showed a PBM binding z-score [1] of 5.07, a PBM binding z-score [2] of 5.77 and a PBM binding z-score [3] of 5.87. For the same sequence, the PBM binding z-score [4] was 4.77, the PBM binding z-score [5] was 2.06 and the PBM binding z-score [6] was 5.09. For the same sequence, the PBM binding z-score [7] was 3.07, the PBM binding z-score [8] was 4.83 and the PBM binding z-score [9] was 2.39. The PBM binding z-score [10] was 4.26, the PBM binding z-score [11] was 1.03 and the PBM binding z-score [12] was 2.44. For the same sequence, the PBM binding z-score [13] was 1.05, the PBM binding z-score [14] was 0.608 and the PBM binding z-score [15] was 3.36. For the same sequence, the PBM binding z-score [16] was 5.8, the PBM binding z-score [17] was 3.22 and the PBM binding z-score [18] was 6.09. It also gave a PBM binding z-score [19] of 1.56 and a PBM binding z-score [20] of 4.01.

GCTCGGAGGACAAGGTTAGAGCTTTGTCCGTAGA gave a PBM binding z-score [1] of -0.181, a PBM binding z-score [2] of -0.186 and a PBM binding z-score [3] of -1.07. The PBM binding z-score [4] was -0.329, the PBM binding z-score [5] was -0.89 and the PBM binding z-score [6] was 0.169. The PBM binding z-score [7] was -0.843, the PBM binding z-score [8] was 0.0367 and the PBM binding z-score [9] was -1.07. The PBM binding z-score [10] was -0.395, the PBM binding z-score [11] was -0.578 and the PBM binding z-score [12] was -0.435. It also gave a PBM binding z-score [13] of -1.46, a PBM binding z-score [14] of -0.888 and a PBM binding z-score [15] of -0.772. It also gave a PBM binding z-score [16] of -0.186, a PBM binding z-score [17] of -0.847 and a PBM binding z-score [18] of -0.266. For the same sequence, the PBM binding z-score [19] was -1.1 and the PBM binding z-score [20] was 1.45.

TGATATAGGTAAAAGGTGAAAGTCGGTGTGGTAA showed a PBM binding z-score [1] of 1.72, a PBM binding z-score [2] of 1.59 and a PBM binding z-score [3] of 0.194. It also gave a PBM binding z-score [4] of 1.96, a PBM binding z-score [5] of 0.256 and a PBM binding z-score [6] of 5.88. For the same sequence, the PBM binding z-score [7] was 9.54, the PBM binding z-score [8] was 8.88 and the PBM binding z-score [9] was 8.67. It also gave a PBM binding z-score [10] of 9.7, a PBM binding z-score [11] of 5.38 and a PBM binding z-score [12] of 5.55. The PBM binding z-score [13] was 1.59, the PBM binding z-score [14] was 1.77 and the PBM binding z-score [15] was 1.8. It also gave a PBM binding z-score [16] of 1.68, a PBM binding z-score [17] of 0.555 and a PBM binding z-score [18] of 2.78. For the same sequence, the PBM binding z-score [19] was 1.18 and the PBM binding z-score [20] was 2.05.

In the case of CAAACTATGTCACCGGAAGGTCAAAGTCCGCATG, the PBM binding z-score [1] is reported as 3.73, the PBM binding z-score [2] is reported as 3.78 and the PBM binding z-score [3] is reported as 4.13. The PBM binding z-score [4] was 3.89, the PBM binding z-score [5] was 1.52 and the PBM binding z-score [6] was 4.37. It also gave a PBM binding z-score [7] of 3.69, a PBM binding z-score [8] of 4.08 and a PBM binding z-score [9] of 1.4. For the same sequence, the PBM binding z-score [10] was 2.98, the PBM binding z-score [11] was 5.08 and the PBM binding z-score [12] was 5.25. For the same sequence, the PBM binding z-score [13] was 0.711, the PBM binding z-score [14] was 1.64 and the PBM binding z-score [15] was 3.93. The PBM binding z-score [16] was 4.29, the PBM binding z-score [17] was 2.1 and the PBM binding z-score [18] was 4.93. The PBM binding z-score [19] was 2.43 and the PBM binding z-score [20] was 3.7.
